In PubChem BioAssay (NCATS):
Records with an inconclusive call do not appear. Calls of active or inactive are those of the source. The call rests on the fitted dose curve; in most records, active means well fitted cell-killing curve with a large enough effect; inconclusive means small, poorly fitted or top-dose-only effect, or effect the other way; inactive means no such curve, though single readings can be large or run the other way.
Potency means the concentration at half of the fitted maximal effect.

Experiment: Quantitative High-Throughput drug screen in 47 multiple myeloma cell lines against the NCATS MIPE library collection: XG6_PLB cell viability assay (AID 1919865); further: nearly all actives have a fitted effect of over 40% in size
Details: XG6 myeloma viability, CellTiter-Glo ATP luminescence, 48 h; series mostly up to 45.8 µM
Source text: PI: Beverly A. Mock Ph.D.
Laboratory of Cancer Biology and Genetics,
Center for Cancer Research, National Cancer Institute,
National Institute of Health, Bethesda, Maryland
Drug resistance and disease progression are common in multiple myeloma (MM) patients, underscoring the need for new therapeutic combinations. […] We hypothesized that effective combinations would reduce MYC expression and enhance p16 activity. […] These preclinical data identify potentially useful drug combinations for evaluation in drug-resistant MM and reveal potential mechanisms of combined drug sensitivity.
Described herein is the primary MIPE qHTS used to cherrypick compounds. Validated compounds were then further tested for potential synergistic activiy.
[1] Peat TJ, Gaikwad SM, Dubois W, Gyabaah-Kessie N, Zhang S, Gorjifard S, Phyo Z, Andres M, Hughitt VK, Simpson RM, Miller MA, Girvin AT, Taylor A, Williams D, D'Antonio N, Zhang Y, Rajagopalan A, Flietner E, Wilson K, Zhang X, Shinn P, Klumpp-Thomas C, McKnight C, Itkin Z, Chen L, Kazandijian D, Zhang J, Michalowski AM, Simmons JK, Keats J, Thomas CJ, Mock BA. Drug combinations identified by high-throughput screening promote cell cycle transition and upregulate Smad pathways in myeloma. Cancer Lett. 2023 Aug 1;568:216284. doi: 10.1016/j.canlet.2023.216284. Epub 2023 Jun 24. PMID: 37356470; PMCID: PMC10408729.
SEQUENCE No. (e.g., 1, 2, 3, etc.); […] (e.g., Cells, Incubation, Reagent, etc.); VALUE and DESCRIPTION.
1; Cells; 5 uL; white, solid bottom 1536-well Greiner assay plate.
2; Compounds; 23 nL; Kalypsis pin tool (Wako USA) equipped with a 1536-well pin head to transfer to the assay plates.
3; Incubation; 48 hours; 37C incubation.
4; Reagent;5uL; CellTiter Glo (Promega).
5; Detector; 425V; Luminescence; Viewlux PerkinElmer.
NOTES (numbers refer to Sequence numbers above)
1. The cell-based screening methods employed in this study were like those previously published. Briefly, the corresponding myeloma cell lines were screened in 1,536-well plates with 500 cells, 5-uL per well for inhibition of cell viability (assessed by measuring ATP levels with CellTiterGlo).
2. NCATS MIPE 4.0 library of approved and investigational drugs were added using the Kalypsis pin tool. Wells treated with DMSO only for 100% viability and media only for 0% viability were used as controls.
3. The assay plates were covered and incubated for 48 hours in a 37C, 5% CO2 incubator with controlled humidity.
4. After 48 hours, CellTilter-GloTM luminescent substrate mix (Promega) reagent was added to the assay plate and plates we incubated for 5 min at room temperature.
5. Signal was measured as median relative luminescence units on a ViewLux (PerkinElmer) multiplate reader.
[1] Heske CM, Davis MI, Baumgart JT, Wilson K, Gormally MV, Chen L, Zhang X, Ceribelli M, Duveau DY, Guha R, Ferrer M, Arnaldez FI, Ji J, Tran HL, Zhang Y, Mendoza A, Helman LJ, Thomas CJ. Matrix Screen Identifies Synergistic Combination of PARP Inhibitors and Nicotinamide Phosphoribosyltransferase (NAMPT) Inhibitors in Ewing Sarcoma. Clin Cancer Res. 2017 Dec 1;23(23):7301-7311. doi: 10.1158/1078-0432.CCR-17-1121. Epub 2017 Sep 12. PMID: 28899971; PMCID: PMC6636827.
For `CC1=C(CC(=O)O)c2cc(F)ccc2C1=Cc1ccc(S(C)=O)cc1` (stereo not given), the Potency was 1.05 µM (active). For `CCOC(=O)[C@H]1O[C@H]1C(=O)N[C@@H](CC(C)C)C(=O)NCCC(C)C`, the Potency was 6.62 µM (active). With `Cc1cccc(Nc2nc(N[C@@H]3CCCC[C@H]3N)ncc2C(N)=O)c1` the Potency was 0.743 µM (active). For `CC1CCN(c2cc(N3CCN(C)CC3)ccc2NC(=O)c2cc(C#N)c[nH]2)CC1`, the Potency was “inactive”. In the case of `Cc1ccccc1C(=O)c1ccc(Nc2ccc(Br)cc2N)cc1Cl`, the Potency is reported as 18.7 µM (active). For `CNC(=O)c1c(-c2ccc(F)cc2)oc2cc(N(CCO)S(C)(=O)=O)c(C3CC3)cc12`, the Potency was 18.7 µM (active). With `OC1CCC(Nc2ncc3nc(Nc4c(F)cc(F)cc4F)n([C@@H]4CCOC4)c3n2)CC1` (stereo not given in full) the Potency was 9.35 µM (active). With `C[C@@H]1C[C@H]2[C@@H]3CCC4=CC(=O)C=C[C@]4(C)[C@@]3(F)[C@@H](O)C[C@]2(C)[C@@]1(O)C(=O)CO` the Potency was “inactive”. With `CC(C)(C)c1nc(-c2cccc(NS(=O)(=O)c3c(F)cccc3F)c2F)c(-c2ccnc(N)n2)s1` the Potency was 2.96 µM (active). In the case of `CC[C@H](CC#N)OC(=O)N[C@@H](C)c1cccc(NC(=O)Nc2ccc(-c3cnco3)c(OC)c2)c1`, the Potency is reported as 2.96 µM (active). With `CC[C@H](C)n1cc(C)c2c(C(=O)NCc3c(C)cc(C)[nH]c3=O)cc(-c3ccc(N4CCNCC4)nc3)cc21` the Potency was 16.6 µM (active). In the case of `COC(=O)[C@H](c1ccccc1Cl)N1CCc2sccc2C1`, the Potency is reported as “inactive”. For `CCC(c1ccc(O)cc1)C(CC)c1ccc(O)cc1` (stereo not given), the Potency was 0.833 µM (active). For `CC(NCCc1ccc(O)cc1)C(O)c1ccc(O)cc1` (stereo not given), the Potency was “inactive”. With `Nc1[nH]nc2nnc(-c3c(-c4ccccc4)nn4ccccc34)cc12` the Potency was 3.72 µM (active). In the case of `NC[C@H]1O[C@H](O[C@@H]2[C@@H](O)[C@@H](O[C@H]3O[C@H](CO)[C@@H](O)[C@H](N)[C@@H]3O)[C@H](N)C[C@@H]2N)[C@H](O)[C@@H](O)[C@H]1O`, the Potency is reported as “inactive”. In the case of `CN(C)CC[C@H](CSc1ccccc1)Nc1ccc(S(=O)(=O)NC(=O)c2ccc(N3CCN(Cc4ccccc4-c4ccc(Cl)cc4)CC3)cc2)cc1[N+](=O)[O-]`, the Potency is reported as 3.72 µM (active). With `C[C@]12C=CC(=O)C=C1CC[C@@H]1[C@@H]2[C@@H](O)C[C@@]2(C)[C@@H]1CC[C@]2(O)C(=O)CO` the Potency was “inactive”. With `COc1cc(Nc2nc3ccccc3nc2NS(=O)(=O)c2ccc(NC(=O)c3ccc(C)c(OC)c3)cc2)cc(OC)c1` the Potency was 13.2 µM (active). For `Cc1cnc(Nc2cccc(CN3CCOCC3)c2)nc1Nc1cccc(S(=O)(=O)NC(C)(C)C)c1`, the Potency was 1.18 µM (active). For `O=C1C(c2c(O)[nH]c3ccccc23)=Nc2ccccc21`, the Potency was 0.296 µM (active). With `COc1c(C)cnc(Cn2cnc3c(Cl)nc(N)nc32)c1C` the Potency was 0.264 µM (active). For `C[C@]12CC[C@@H]3c4ccc(O)cc4CC[C@H]3[C@H]1[C@@H](O)[C@@H](O)[C@H]2O`, the Potency was 14.8 µM (active). For `CCN1CCN(c2ccc(Nc3cc(N(C)C(=O)Nc4c(Cl)c(OC)cc(OC)c4Cl)ncn3)cc2)CC1`, the Potency was 6.62 µM (active). With `COc1ccc(CCN(C)CCCOc2ccc(S(=O)(=O)c3[nH]c4ccccc4c3C(C)C)cc2)cc1OC` the Potency was 26.4 µM (active). In the case of `O=C1Nc2ccc(I)cc2C1=Cc1cc(Br)c(O)c(Br)c1`, the Potency is reported as “inactive”. In the case of `CN1CCC[C@H]1CCO[C@](C)(c1ccccc1)c1ccc(Cl)cc1`, the Potency is reported as 18.7 µM (active). With `CCN(CC)CCCCNc1nc2cc(Cl)c(Cl)cc2nc1-c1ccc(-c2cccs2)s1` the Potency was 8.33 µM (active). With `CC(C)[C@H](O)C(=O)N[C@@H](C)C(=O)N[C@@H]1C(=O)N(C)CCc2ccccc21` the Potency was 26.4 µM (active). For `CO[C@H]1/C=C\O[C@@]2(C)Oc3c(C)c(O)c4c(O)c(c5c(nc6cc(C)ccn65)c4c3C2=O)NC(=O)C(C)=CC=C[C@H](C)[C@H](O)[C@@H](C)[C@@H](O)[C@@H](C)[C@H](OC(C)=O)[C@H]1C`, the Potency was “inactive”. For `O=c1[nH]c(=O)n([C@H]2C[C@@H](O)[C@@H](CO)O2)cc1I`, the Potency was “inactive”. With `CC(C)(CO)[C@@H](O)C(=O)NCCC(=O)O` the Potency was 20.9 µM (active). In the case of `c1ccc(CNc2nc(N3CCOc4ccccc43)nc3c2CCCC3)cc1`, the Potency is reported as “inactive”. In the case of `CCN(CCO)CCCOc1ccc2c(Nc3cc(CC(=O)Nc4cccc(F)c4)[nH]n3)ncnc2c1`, the Potency is reported as 16.6 µM (active). In the case of `Cc1nn(Cc2ccccc2Cl)c(C)c1CN(C)CC(O)COc1ccc(Cl)cc1` (stereo not given), the Potency is reported as 20.9 µM (active). In the case of `Cc1cc(C(C)Nc2ccccc2)c2nc(N3CCOCC3)cc(=O)n2c1` (stereo not given), the Potency is reported as 1.05 µM (active). With `CSc1cccc(Nc2ncc3cc(-c4c(Cl)cccc4Cl)c(=O)n(C)c3n2)c1` the Potency was 0.118 µM (active). With `CN(C)c1ccccc1CN1CCCN(Cc2ccccc2N(C)C)C1c1ccncc1` the Potency was 16.6 µM (active). With `CC[C@H](C)C(=O)O[C@H]1C[C@H](O)C=C2C=C[C@H](C)[C@H](CC[C@@H](O)C[C@@H](O)CC(=O)O)[C@H]21` the Potency was “inactive”. With `CC1=C[C@@H]2[C@@H]([C@@H](O)C[C@@]3(C)[C@H]2C[C@@H](C)[C@]3(O)C(=O)CO)[C@@]2(C)Cc3cnn(-c4ccccc4)c3C=C12` the Potency was 20.9 µM (active).
